In the supplement of paper PMC11219838:

test system: Caenorhabditis elegans L1 (N2); assay: survival and reproduction score of C. elegans L1 (0: 0-10 living worms, 1: 11-20, 2: 21-50, 3: >50, 4: overgrown) (score 0-4); higher = more worms, less nematicidal, active = 1 or less; extreme values may be limits of the assay; details: 60 µM; 6 days; temperature: 20 °C
Outline: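 Synchronized C. elegans N2 L1s (about 20 per well) were grown in 96-well plates in liquid NGM with E. coli HB101 and compound at 60 µM final (0.6% v/v DMSO), shaken sealed at 200 rpm and 20 °C for 6 days. The ordinal score for survival and reproduction counted living worms per well under a dissection microscope. The scale ran 0 (0–10 worms) to 4 (overgrown, starved), averaged over two biological replicates.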

Row | SMILES | survival and reproduction score
1 | O=C(c1ccccc1-c1nc(-c2ccccc2Cl)no1)N1CCCCC1 | 4 (inactive)
2 | Cc1ccccc1CSc1nnc(-c2ccccc2Cl)o1 | 4 (inactive)
3 | Cc1ccc(-c2nc(-c3ccccc3)no2)cc1 | 0.5 (active)
4 | COc1ccc(OCc2nc(-c3cccc(Br)c3)no2)cc1 | 4 (inactive)
5 | COc1ccc(-c2noc(-c3ccc(Cl)cc3Cl)n2)cc1 | 4 (inactive)
6 | Clc1ccc(-c2noc(-c3ccccc3Br)n2)cc1 | 3 (inactive)
7 | Clc1ccc(OCc2nc(-c3ccccn3)no2)c(Br)c1 | 4 (inactive)
8 | COc1nc(C)ccc1-c1noc(-c2ccc(C(C)(C)C)cc2)n1 | 4 (inactive)
9 | Fc1ccc(-c2noc(-c3ccc(Br)cc3)n2)cc1 | 0 (active)
10 | N#Cc1ccc(CSc2nnc(-c3ccncc3)o2)cc1 | 4 (inactive)
11 | O=C(Nc1cccnc1)c1ccccc1-c1nc(-c2ccc(Cl)cc2)no1 | 4 (inactive)
12 | COc1ccccc1NC(=O)CSc1nnc(-c2cccc3ccccc23)o1 | 4 (inactive)
13 | CC(C)(C)c1ccc(-c2noc(COc3ccccc3)n2)cc1 | 4 (inactive)
14 | CCOc1ccc(-c2noc(-c3ccncc3)n2)cc1OC | 4 (inactive)
15 | Brc1cccc(-c2nc(-c3ccncc3)no2)c1 | 1 (active)
16 | CCn1c(SCc2nnc(-c3ccccc3)o2)nnc1-c1ccco1 | 4 (inactive)
17 | Cc1ccc(-c2nc(-c3cccc(C(F)(F)F)c3)no2)cc1 | 3.5 (inactive)
18 | CC(C)CCC(=O)Nc1ccccc1-c1nc(-c2ccccn2)no1 | 2 (inactive)
19 | CCn1cc(C(=O)CSc2nnc(-c3ccccc3)o2)c2ccccc21 | 4 (inactive)
